# In PubChem BioAssay (Tox21):
# Results filed as inconclusive are left out. Values without a mark were called inactive. Calls come from the whole dose curve.
# Target: 5-hydroxytryptamine receptor 2A (Homo sapiens) (UniProt P28223)
# Assay: 5-hydroxytryptamine receptor 2A (HTR2A) small molecule agonists, cell-based qHTS assay (AID 1963587); note: nearly all actives have a fitted effect of over 30% in size
# Settings: HTR2A-CHO cells, calcium flux fluorescence, agonist mode; series mostly up to 76.8 µM; activation: at the top concentration
# Excerpt: National Center for Advancing Translational Sciences [NCATS]
# Division of Preclinical Innovation [DPI]
# U.S. Environmental Protection Agency [EPA]
# National Institutes of Environmental Health Sciences [NIEHS]
# National Toxicology Program [NTP]
# U.S. Food and Drug Administration [FDA]
# The HTR2A receptor is a subtype of the 5-HT2 receptor that belongs to the serotonin receptor family and is a G protein-coupled receptor (GPCR). The HTR2A-CHO cell line stably expressing human 5-hydroxytryptamine receptor 2A (HTR2A) can be used for screening agonists of interactions between 5-HT2 and its ligands. The HTR2A-CHO calcium flux assay is a homogeneous fluorescence-based assay for detecting the intracellular calcium level using FDSS kinetic plate reader system.
# HTR2A-CHO cells were dispensed at 2000 cells/3uL/well in 1536-well black-clear bottom plates using a Multidrop Dispenser. After the assay plates were incubated at a 37 C/5% CO2 incubator for 18 h, 3 uL of Dye Loading Buffer was transferred to the assay plate by a Flying Reagent Dispenser. The assay plates were incubated at 37 C for 1h. For agonist mode, 23 nL of compounds dissolved in DMSO, positive controls or DMSO only was transferred to the assay plate by a pin tool. The fluorescence intensity in the plates was measured using FDSS 7000EX kinetic plate reader for 2 min at 1 sec intervals.
# % is set by controls: 0 for no effect and ±100 for the full control effect.
# 5-hydroxytryptamine receptor 2A (Homo sapiens), sequence (P28223 whole entry, looked up): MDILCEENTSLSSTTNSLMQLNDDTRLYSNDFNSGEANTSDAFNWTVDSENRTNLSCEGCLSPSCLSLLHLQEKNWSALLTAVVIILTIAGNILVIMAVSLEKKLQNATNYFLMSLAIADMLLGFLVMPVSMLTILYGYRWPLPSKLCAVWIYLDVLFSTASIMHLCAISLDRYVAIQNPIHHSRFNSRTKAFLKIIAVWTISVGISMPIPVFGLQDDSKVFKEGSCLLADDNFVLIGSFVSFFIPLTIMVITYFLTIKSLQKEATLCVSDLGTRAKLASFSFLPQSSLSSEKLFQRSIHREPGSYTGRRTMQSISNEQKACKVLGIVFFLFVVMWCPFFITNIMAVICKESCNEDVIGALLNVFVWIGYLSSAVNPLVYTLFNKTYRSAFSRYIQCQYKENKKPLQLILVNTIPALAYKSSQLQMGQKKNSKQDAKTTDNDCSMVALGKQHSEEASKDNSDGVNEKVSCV
row,Structure (SMILES),activation
1,O=C1c2ccccc2C(=O)C1c1ccc2ccccc2n1,-0.0861% [at 35.6 µM]
2,Oc1cc2ccccc2cc1O,-5.94%
3,OCCNCc1ccccc1,0.134%
4,Cc1cnc(C)c(C)n1,0.625%
5,Nc1cccc2c(=O)[nH][nH]c(=O)c12,0.11%
6,CC[N+]1(CC)CCC(=C(c2ccccc2)c2ccccc2)C1C (stereo not given),-6.23% [at 35.6 µM]
7,CCN1CN(CC)CN(CC)C1,-0.999%
8,CCOC(=O)c1ccccc1O,-5.21% [at 35.6 µM]
9,CC(C)(C)NSc1nc2ccccc2s1,-0.0708%
10,O=[N+]([O-])c1ccc2[nH]ncc2c1,-1.45%
11,Nc1ccc2cc(S(=O)(=O)O)cc(O)c2c1,3.4%
12,C[N+]1(C)CCC(=C(c2ccccc2)c2ccccc2)CC1,-14.3% [at 35.6 µM]
13,Cc1cc(C)n(CO)n1,3.3%
14,CCCCCCCC/C=C\CCCCCCCC(=O)OC[C@@H](O)[C@H]1OC[C@H](O)[C@H]1O,-0.72%
15,O=C1c2ccccc2C(=O)N1CCl,-0.191%
16,CC(=O)Nc1ccn(C2COC(COC(=O)c3ccccc3)O2)c(=O)n1 (stereo not given),-1.57% [at 35.6 µM]
17,CCCCCCCCCC(=O)OCC,-0.0218%
18,OCC(CBr)(CBr)CBr,-1.87%
19,CC(C)C[C@@H]1[C@H](c2ccccc2)OC(=O)N1CCCN1CCCCCC1,-20.1% [at 35.6 µM]
20,CC[C@H](NC(=O)c1cc(F)ccc1NS(=O)(=O)c1cccc2cccnc12)c1ccccc1,-2.83%

row,Structure (SMILES),activation
1,CCc1nccnc1CC,3.43% [at 15.9 µM]
2,CC/C=C\CCCCO,-0.819%
3,N#CCC(=O)NN,-9.36% [at 35.6 µM]
4,CC(C)c1ccc(C#N)cc1,-6.97%
5,Cc1cc(=O)oc2cc(O)cc(O)c12,-0.864%
6,O=C(NC(Cc1cc(=O)[nH]c2ccccc12)C(=O)O)c1ccc(Cl)cc1 (stereo not given),-1.18% [at 35.6 µM]
7,CC(C)=CCOC(=O)c1ccccc1,-8.79%
8,Nc1ccc(C(=O)OCC(O)CO)cc1 (stereo not given),0.707% [at 35.6 µM]
9,Oc1cccc2cc3cccc(O)c3c(O)c12,1.48%
10,OC[C@@H](O)C(O)[C@@H](O)CO (stereo not given in full),2.88%
11,O=CC(=O)c1ccccc1,-0.304%
12,CCC(C)(C)C(=O)O,-0.653%
13,CCCCCCC/C=C/C=O,-10.6%
14,CC/C=C\CC/C=C/C(OCC)OCC,-0.661%
15,O=C(Nc1ccc2c(O)c(N=Nc3ccc(N=Nc4ccc(S(=O)(=O)O)cc4)cc3)c(S(=O)(=O)O)cc2c1)c1ccccc1,-1.98%
16,CCNS(=O)(=O)c1ccc(C)cc1,-0.198%
17,OC1CCCc2ccccc21 (stereo not given),-0.996%
18,O=CCCc1ccccc1,-8.25%
19,C=CC(C)(CCC=C(C)C)OC(=O)c1ccccc1 (stereo not given),-1.96%
20,CN1Cc2cc(C(=O)N3CCC(C4CCNCC4)CC3)ccc2N[C@@H](CC(=O)O)C1=O,2.78% [at 35.6 µM]
